# Calls of active or inactive are those of the source. Unless noted, no rule for the calls is given here.
# Key:
# [1] = HepG2 liver cancer cell viability effects, profiling panel, resazurin fluorescence, 24 h, PK04 Diversity Set (AID 1172); conditions: higher = more signal; also: test concentration not given here
# [2] = basal S. cerevisiae growth modulation, no modifier, primary screen, OD600, strain BY4716, 24 h, basal condition (AID 1173); conditions: OD600, 24 h, higher = more signal, called active from +8 up or from −8 down
# [3] = MM1S myeloma cell viability, profiling panel, resazurin fluorescence, basal, 24 h, PK04 Diversity Set (AID 1174); conditions: higher = more signal, called active from +8 up or from −8 down;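 also: MM1S multiple myeloma cell line; test concentration not given here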
# [4] = target: Dihydroorotate dehydrogenase (quinone), mitochondrial (Plasmodium falciparum (isolate 3D7)) (UniProt Q08210); assay: PfDHODH enzyme inhibitors, primary screen, biochemical, C-terminal His tag, absorbance 600 nm (AID 1175); conditions: DCIP absorbance 600 nm, higher = more signal, called active from +8 up or from −8 down;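 also: recombinant parasite enzyme with a five histidine tag at its C terminus; test concentration not given here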
# Chain of Dihydroorotate dehydrogenase (quinone), mitochondrial (Plasmodium falciparum (isolate 3D7)) (Q08210 whole entry, looked up): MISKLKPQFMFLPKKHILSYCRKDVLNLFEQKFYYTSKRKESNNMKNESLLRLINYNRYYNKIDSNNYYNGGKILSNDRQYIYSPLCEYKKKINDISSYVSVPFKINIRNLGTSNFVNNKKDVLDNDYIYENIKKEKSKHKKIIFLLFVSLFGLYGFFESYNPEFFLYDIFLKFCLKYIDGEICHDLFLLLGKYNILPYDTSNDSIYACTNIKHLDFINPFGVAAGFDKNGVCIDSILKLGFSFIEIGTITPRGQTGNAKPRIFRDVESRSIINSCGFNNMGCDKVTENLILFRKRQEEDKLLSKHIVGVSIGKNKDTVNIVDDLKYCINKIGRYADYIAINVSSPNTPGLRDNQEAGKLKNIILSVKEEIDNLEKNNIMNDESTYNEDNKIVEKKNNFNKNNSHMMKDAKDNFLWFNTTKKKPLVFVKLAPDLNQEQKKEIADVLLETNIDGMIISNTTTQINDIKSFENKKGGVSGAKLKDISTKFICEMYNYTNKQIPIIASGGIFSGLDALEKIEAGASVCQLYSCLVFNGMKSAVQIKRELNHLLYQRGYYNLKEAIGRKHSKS
# [5] = P. aeruginosa biofilm formation inhibitors, primary screen, strain PAO1, LB-PBS medium, absorbance 600 nm (AID 1176); also: test concentration not given here; conditions: P. aeruginosa PAO1 growth/biofilm, A600, 12 h; higher = more signal
# [6] = S. cerevisiae RM11-1a growth modifiers, primary screen, strain RM11-1a, OD600, basal, 24 h (AID 1177); conditions: OD600, 24 h, higher = more signal, called active from +8 up or from −8 down;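 also: cultures grown under basal conditions with no added stressor; test concentration not given here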
# [7] = E. coli acrAB mutant growth effects, primary screen, E. coli filamentation inducers, strain DRC39, OD650, 24 h (AID 1178); conditions: higher = more signal, called active from +8 up or from −8 down;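 also: growth measured as culture turbidity by optical density at 650 nm; test concentration not given here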
# [8] = E. coli acrAB mutant growth effects, primary screen, E. coli filamentation inducers, strain DRC39, OD650, 48 h (AID 1179);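 also: screen aims at cell division blockers that make cells filament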; conditions: E. coli DRC39 delta-acrAB growth, higher = more signal, called active from +8 up or from −8 down
# [9] = RPMI8226 myeloma cell viability, profiling panel, resazurin fluorescence, basal, 24 h, PK04 Diversity Set (AID 1180); conditions: higher = more signal;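 also: RPMI8826 multiple myeloma cell line at 5000 cells per well; test concentration not given here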
# [10] = target: E3 ubiquitin-protein ligase XIAP (Homo sapiens) (UniProt P98170); assay: XIAP binders, primary screen, biophysical, small-molecule microarray, fluorescence 635 nm (AID 1181); conditions: small-molecule microarray binding, higher = more signal;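 also: score merges 667 nm emission and signal to noise over triplicate slides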
# Chain of E3 ubiquitin-protein ligase XIAP (Homo sapiens) (P98170 whole entry, looked up): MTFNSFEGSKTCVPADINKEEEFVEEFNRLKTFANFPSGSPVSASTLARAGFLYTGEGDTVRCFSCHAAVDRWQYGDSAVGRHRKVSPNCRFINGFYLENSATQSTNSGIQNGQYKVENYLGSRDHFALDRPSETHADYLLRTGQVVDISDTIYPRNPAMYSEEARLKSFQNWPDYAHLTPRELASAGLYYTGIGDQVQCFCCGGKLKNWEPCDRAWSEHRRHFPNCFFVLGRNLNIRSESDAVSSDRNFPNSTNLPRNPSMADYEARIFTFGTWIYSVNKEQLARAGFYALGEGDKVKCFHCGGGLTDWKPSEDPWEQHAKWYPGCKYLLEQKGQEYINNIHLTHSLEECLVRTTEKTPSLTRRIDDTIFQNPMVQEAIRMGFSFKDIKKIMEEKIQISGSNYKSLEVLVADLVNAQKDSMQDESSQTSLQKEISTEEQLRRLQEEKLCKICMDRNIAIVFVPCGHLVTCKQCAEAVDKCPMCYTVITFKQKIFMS
SMILES,z-score [1],z-score [2],z-score [3],composite z-score [4],z-score [5],z-score [6],z-score [7],z-score [8],z-score [9],composite z-score [10]
OC[C@H]1O[C@H](C#Cc2ccccc2)C=C[C@@H]1O,-0.0313,-2.6 (inactive),-0.323 (inactive),-0.249 (inactive),0.298 (inactive),-0.353 (inactive),0.953 (inactive),0.626 (inactive),0.226,-0.184
CCc1cc2c(nc1CC)CCN(CCC(C)=NOC[C@@H](C)[C@H](OCc1ccccc1)C(C)C)C2,-0.0541,-0.258 (inactive),0.0348 (inactive),-1.67 (inactive),-0.537 (inactive),-2.21 (inactive),-0.231 (inactive),-0.313 (inactive),-0.261,-0.11
CC(C)(C)N1C(=O)[C@H]2[C@H]3[C@H](O)[C@H](O)CC(=NOC[C@@H](O)COCc4ccco4)[C@@H]3CC[C@H]2C1=O,-0.28,0.382 (inactive),0.0017 (inactive),-0.0796 (inactive),0.213 (inactive),-0.0396 (inactive),-0.323 (inactive),-0.253 (inactive),0.589,-0.173
CC(C)(C)N1C(=O)[C@H]2[C@H]3[C@H](O)[C@H](O)CC(=NNC(=O)OCc4ccccc4)[C@H]3CC[C@H]2C1=O,-0.558,-4.15 (inactive),0.0137 (inactive),-2.25 (inactive),0.118 (inactive),-0.589 (inactive),0.352 (inactive),-0.645 (inactive),-0.198,0.0282
CCN1C(=O)[C@H]2[C@H]3[C@H](O)[C@H](O)CC(=NNC(=O)OCc4ccccc4)[C@H]3CC[C@H]2C1=O,-0.0019,-0.277 (inactive),-0.193 (inactive),-0.052 (inactive),0.814 (inactive),-0.727 (inactive),-0.47 (inactive),-1.79 (inactive),-0.163,-0.102
CC(=O)OC[C@H]1O[C@@H](ON=C(C)C)[C@H](OC(C)=O)[C@@H](OC(C)=O)[C@@H]1OC(C)=O,0.199,0.515 (inactive),-0.0437 (inactive),-0.696 (inactive),0.569 (inactive),0.0958 (inactive),-0.308 (inactive),-2.31 (inactive),-0.0678,0.0478
CCOC(=O)NN=C1C[C@@H](O)[C@@H](O)[C@@H]2[C@@H]3C(=O)N(C[C@@H]4CCCO4)C(=O)[C@@H]3CC[C@H]12,0.0254,0.197 (inactive),-0.841 (inactive),-1.36 (inactive),-0.495 (inactive),-0.396 (inactive),0.213 (inactive),0.626 (inactive),-0.248,-0.02
CON=C(C)CCN1CCCCc2nc(C)c(C)cc21,-0.18,-0.571 (inactive),0.183 (inactive),-1.07 (inactive),0.323 (inactive),-0.11 (inactive),0.852 (inactive),-0.78 (inactive),0.6,0.496
CCOC(=O)[C@H](Cc1ccccc1)NC(=O)CCC1CC(OC(=O)NCc2cccc3ccccc23)CC2(CCCC(COC(=O)NCCc3ccccc3OC)O2)O1 (stereo not given in full),0.942,-1.14 (inactive),0.179 (inactive),-0.561 (inactive),0.86 (inactive),0.166 (inactive),0.122 (inactive),0.0971 (inactive),0.0498,-0.194
CO[C@H]1C[C@@H]2C[C@H](O)CC(CC(=O)O[C@@H](C=CCC(C)C)C[C@@H]3CC[C@H](C)[C@@H](C1)O3)O2,-0.37,-1.47 (inactive),-0.0942 (inactive),-0.928 (inactive),-0.139 (inactive),-1.65 (inactive),-0.033 (inactive),-0.394 (inactive),-0.384,0.0256
COC(=O)CC=C[C@@H](C)[C@@H](C=NOC(C)CN1CCCc2nc(C)c(C)cc21)NS(=O)(=O)c1ccc(C)cc1 (stereo not given in full),-0.566,0.21 (inactive),-0.47 (inactive),0.899 (inactive),0.253 (inactive),0.253 (inactive),0.157 (inactive),-0.0007 (inactive),-1.32,0.222
CCOC(=O)[C@H](Cc1ccccc1)NC(=O)CCC1CC(OC(=O)NCc2cccc3ccccc23)CC2(CCCC(COC(=O)NCCOc3ccccc3)O2)O1 (stereo not given in full),-0.208,-1.13 (inactive),1.41 (inactive),-0.533 (inactive),-0.0448 (inactive),-1.17 (inactive),0.19 (inactive),-1.67 (inactive),1.02,-0.102
